Eight molecules from PubChem BioAssay (Tox21) can be followed below.

Assay [1] can be described thus: Nuclear factor erythroid 2-related factor 2/antioxidant responsive element (Nrf2/ARE) small molecule agonists: qHTS cell viability counter screen in human keratinocytes (AID 1919968; active = well fitted curve in the direction sought with a large enough effect in the repeat runs; an effect the other way counts as inactive or inconclusive; also: nearly all actives have a fitted effect of over 55% in size). The gist of the method: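 Viability counter-screen: KeratinoSens reporter cells, DMSO-delivered compounds, 23 h at 37 C, CellTiter-Fluor fluorescence.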
Assay [2] can be described thus: Nuclear factor erythroid 2-related factor 2/antioxidant responsive element (Nrf2/ARE) small molecule agonists: luciferase reporter gene qHTS assay in human keratinocytes (AID 1919969). Also: nearly all actives have a fitted effect of over 35% in size.
In assay [3] the target is Gonadotropin-releasing hormone receptor (Homo sapiens) (UniProt P30968). Kind of assay: Human gonadotropin-releasing hormone receptor (GnRHR) small molecule agonists, calcium flux assay in GnRHR-HEK293 cells (AID 1920063). Also: nearly all actives have a fitted effect of over 35% in size. An outline of the steps: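 Tox21-format agonist screen using human GnRHR-expressing HEK293 cells and a fluorescent calcium dye; kinetic 3-min fluorescence reading after compound addition, 15-point concentration series run in triplicate.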
Sequence of Gonadotropin-releasing hormone receptor (Homo sapiens) (P30968 whole entry, looked up): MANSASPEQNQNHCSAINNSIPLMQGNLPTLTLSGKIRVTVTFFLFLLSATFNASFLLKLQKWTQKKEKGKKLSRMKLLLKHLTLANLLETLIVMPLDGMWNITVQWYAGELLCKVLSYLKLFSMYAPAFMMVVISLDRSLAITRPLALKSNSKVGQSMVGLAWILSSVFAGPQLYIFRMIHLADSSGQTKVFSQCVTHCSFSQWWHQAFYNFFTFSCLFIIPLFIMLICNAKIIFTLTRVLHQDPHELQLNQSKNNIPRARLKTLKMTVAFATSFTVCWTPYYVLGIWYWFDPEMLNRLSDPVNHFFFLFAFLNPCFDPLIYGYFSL

Assay [4] addresses KiSS-1 receptor (Homo sapiens) (UniProt Q969F8). Description: Human kisspeptin (KISS1R) small molecule agonists, calcium flux assay in KISS1R-HEK293 cells (AID 1920064; active = well fitted curve in the direction sought with a large enough effect in the repeat runs; an effect the other way counts as inactive or inconclusive). The gist of the method:
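Intracellular calcium mobilization in KISS1R-HEK293 cells was recorded by fluorescence (Ex/Em 480/540) for 3 min following compound addition to cells pre-loaded 1 h with calcium dye.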

Assay [5] can be described thus: G protein-coupled receptor (GPCR) small molecule agonists, calcium flux assay: HEK293 wild type cell line counter screen (AID 1920065). The gist of the method:
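In this agonist-mode screen, ATP is the positive control and DMSO the vehicle. Cells grow 18 h before a 1 h dye incubation at 37 C; signal is taken at Ex/Em 480/540 over 3 min.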

A short description of assay [6]: p53 small molecule agonists, cell-based qHTS assay with human liver microsomes (AID 1963577).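 Also: p53 response element beta-lactamase reporter cells with liver microsomes plus NADPH.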 The gist of the method: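 With metabolic activation: human liver microsomes (0.5 mg/mL final) plus NADPH (0.5 mg/mL final) added alongside compounds to p53RE-bla cells; 16 h 37 C exposure; beta-lactamase read by LiveBLAzer fluorescence.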
Assay [7] can be described thus: p53 small molecule agonists, cell-based qHTS assay with rat liver microsomes (AID 1963578). An outline of the steps:
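Metabolic activation by rat liver microsomes and NADPH, each 0.5 mg/mL final, added right after compounds to p53RE-bla reporter cells (4,000/well, plated 5 h earlier). 16 h at 37 C, then LiveBLAzer substrate for 2 h at room temperature in the dark; fluorescence read-out.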

Assay [8] in a line: p53 small molecule agonists, cell-based qHTS assay with human liver microsomes: qHTS cell viability counter screen (AID 1963579). Also: nearly all actives have a fitted effect of over 45% in size. An outline of the steps:
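Metabolic activation used human liver microsomes and NADPH, both 0.5 mg/mL final, over 16 hours at 37 C on p53RE-bla cells (4,000/well). Cytotoxicity measured by CellTiter-Glo luminescence, 30 min at room temperature.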

Assay [9] in a line: p53 small molecule agonists, cell-based qHTS assay with rat liver microsomes: qHTS cell viability counter screen (AID 1963580). Also: nearly all actives have a fitted effect of over 45% in size. An outline of the steps:
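p53RE-bla HCT-116 cells were exposed 16 h at 37 C to compounds with rat liver microsomes (0.5 mg/mL) and NADPH (0.5 mg/mL). Viability was measured in the same wells as ATP content by CellTiter-Glo luminescence.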

Assay [10] can be described thus: p53 small molecule agonists, cell-based qHTS assay: qHTS cell viability counter screen (AID 1963581). Also: nearly all actives have a fitted effect of over 45% in size. An outline of the steps: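 Compounds are pinned onto HCT-116 p53RE-bla cells and left 16 h at 37 C. Following the reporter FRET read, ATP is quantified by CellTiter-Glo luminescence after 30 min at room temperature.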
Assay [11] is described as follows: p53 small molecule agonists, cell-based qHTS assay (AID 1963582; active = well fitted activation curve with a large enough effect in the signal ratio in the repeat runs, not every such curve was filed as active; the % refers to the signal ratio). An outline of the steps:
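Agonist activity was scored from beta-lactamase FRET fluorescence in p53RE-bla cells treated 16 h at 37 C with compounds in DMSO, substrate incubation being 2 h at room temperature.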

In assay [12] the target is 5-hydroxytryptamine receptor 2A (Homo sapiens) (UniProt P28223). Kind of assay: 5-hydroxytryptamine receptor 2A (HTR2A) small molecule antagonists, cell-based qHTS assay (AID 1963586). Also: nearly all actives have a fitted effect of over 45% in size. An outline of the steps:
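Antagonist-mode intracellular calcium assay: DOI (4 nM) added after 5 min compound pre-incubation at room temperature to dye-loaded HTR2A-CHO cells. Fluorescence followed for 3 min, sampled every second.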

For assay [13] the target is unchanged. Description: 5-hydroxytryptamine receptor 2A (HTR2A) small molecule agonists, cell-based qHTS assay (AID 1963587). Also: nearly all actives have a fitted effect of over 30% in size. The gist of the method: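 CHO cells stably expressing human HTR2A, plated 18 h, loaded with calcium dye 1 h at 37 C. Agonist mode: compounds added and intracellular calcium fluorescence recorded kinetically for 2 min at 1 sec intervals.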
Assay [14] addresses Muscarinic acetylcholine receptor M1 (Homo sapiens) (UniProt P11229). Description: Cholinergic receptor muscarinic 1 (CHRM1) small molecule antagonists, cell-based qHTS assay (AID 1963588). Also: nearly all actives have a fitted effect of over 40% in size. Also: potency is read from the fitted curve at half-maximal effect. The gist of the method: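 CHRM1-CHO calcium-flux assay, antagonist mode. Cells were seeded 18 h, dye-loaded 1 h at 37 C and given compound for 5 min at RT, then acetylcholine was added at 50nM. FDSS fluorescence was read 3 min; 15 concentrations, three runs.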

For assay [15] the target is unchanged. Kind of assay: Cholinergic receptor muscarinic 1 (CHRM1) small molecule agonists, cell-based qHTS assay (AID 1963589). Also: nearly all actives have a fitted effect of over 35% in size. An outline of the steps:
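Stable CHRM1-CHO cells (human receptor) were incubated 18 h, dye-loaded for 1 h at 37 C and exposed to test compounds for agonist activity, with calcium-dependent fluorescence followed kinetically.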

Assay [16] can be described thus: cAMP Responsive Elements (CRE) small molecule agonists, cell-based qHTS assay (AID 1963590). An outline of the steps: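 FRET-based beta-lactamase readout (LiveBLAzer B/G, 2 h RT) quantified CRE activation in HEK 293T CRE-bla cells after 3 h treatment with DMSO-dissolved compounds.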
Assay [17] in a line: cAMP Responsive Elements (CRE) small molecule antagonists, cell-based qHTS assay (AID 1963591; active = well fitted inhibition curve with a large enough effect in the signal ratio in the repeat runs, not every such curve was filed as active; the % refers to the signal ratio). The gist of the method:
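qHTS in CRE-bla HEK 293T cells: compound in DMSO, then 0.25 uM NKH477 (final), 3 h at 37 °C/5% CO2; beta-lactamase FRET read-out after 2 h substrate incubation.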

The target in assay [18] is Beta-2 adrenergic receptor (Homo sapiens) (UniProt P07550). Kind of assay: Adrenergic beta2 receptor (ADRB2) small molecule antagonists, cell-based qHTS assay (AID 1963592). Also: series mostly up to about 92 µM; nearly all actives have a fitted effect of over 50% in size. An outline of the steps:
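Cells (CHO, stable ADRB2 overexpression) incubated 18-20hr at 37C; compounds added from DMSO; agonist mix (1nM isoproterenol, 100uM IBMX, 25uM Ro-20-1724) added; 0.5hr RT; d2-cAMP and anti-cAMP-cryptate added; 1hr RT; 665/615 nm read.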

In assay [19] the target is D(2) dopamine receptor (Homo sapiens) (UniProt P14416). Description: Dopamine D2 receptor (DRD2) small molecule agonists, cell-based qHTS assay (AID 1963594). Also: nearly all actives have a fitted effect of over 35% in size. The gist of the method:
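HEK293 cells stably expressing human DRD2, pre-treated with PDE inhibitor Ro20-1724 (0.1 mM final) and compound 10 min at room temperature, then stimulated with NKH477 (200nM […]) for 30 min. cAMP read by HTRF (665/620 nm).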

For assay [20] the target is unchanged. Description: Dopamine D2 receptor (DRD2) small molecule antagonists, cell-based qHTS assay (AID 1963595; active = well fitted inhibition curve with a large enough effect in the signal ratio in the repeat runs, with a control signal flat; the % refers to the signal ratio). The gist of the method:
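In this cell-based antagonist screen, compounds act for 10 min at room temperature before a 30 min challenge with 12 nM quinpirole and 200 nM NKH477. cAMP is quantified by HTRF competition in DRD2-HEK293 cells containing 0.1 mM Ro20-1724.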

A number with no mark means an inactive call. Results filed as inconclusive are left out. Calls of active or inactive are those of the source. Unless noted, calls follow the shape of the full dose curve.

Sequence of KiSS-1 receptor (Homo sapiens) (Q969F8 whole entry, looked up): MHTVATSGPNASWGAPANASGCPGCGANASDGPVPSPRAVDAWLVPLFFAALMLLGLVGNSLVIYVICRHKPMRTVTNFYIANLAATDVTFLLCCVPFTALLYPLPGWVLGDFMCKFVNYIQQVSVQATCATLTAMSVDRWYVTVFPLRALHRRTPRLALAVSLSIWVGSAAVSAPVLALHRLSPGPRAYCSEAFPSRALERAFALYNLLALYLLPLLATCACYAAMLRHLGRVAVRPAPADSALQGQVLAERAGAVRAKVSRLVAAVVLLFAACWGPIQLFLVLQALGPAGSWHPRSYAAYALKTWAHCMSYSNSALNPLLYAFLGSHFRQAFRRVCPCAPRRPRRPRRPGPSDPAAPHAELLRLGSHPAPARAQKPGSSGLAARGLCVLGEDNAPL
Sequence of Beta-2 adrenergic receptor (Homo sapiens) (P07550 whole entry, looked up): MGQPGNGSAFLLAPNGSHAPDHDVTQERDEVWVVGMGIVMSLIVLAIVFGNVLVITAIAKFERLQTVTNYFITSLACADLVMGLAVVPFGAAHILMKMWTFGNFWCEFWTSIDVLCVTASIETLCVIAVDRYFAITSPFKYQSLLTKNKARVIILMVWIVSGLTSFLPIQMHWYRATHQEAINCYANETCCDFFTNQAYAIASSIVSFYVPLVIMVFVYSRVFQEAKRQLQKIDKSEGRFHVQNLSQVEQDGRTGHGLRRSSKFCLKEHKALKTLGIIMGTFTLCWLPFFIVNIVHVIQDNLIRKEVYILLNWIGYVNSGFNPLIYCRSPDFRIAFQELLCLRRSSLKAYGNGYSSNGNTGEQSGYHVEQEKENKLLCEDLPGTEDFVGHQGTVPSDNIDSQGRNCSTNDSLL
Sequence of D(2) dopamine receptor (Homo sapiens) (P14416 whole entry, looked up): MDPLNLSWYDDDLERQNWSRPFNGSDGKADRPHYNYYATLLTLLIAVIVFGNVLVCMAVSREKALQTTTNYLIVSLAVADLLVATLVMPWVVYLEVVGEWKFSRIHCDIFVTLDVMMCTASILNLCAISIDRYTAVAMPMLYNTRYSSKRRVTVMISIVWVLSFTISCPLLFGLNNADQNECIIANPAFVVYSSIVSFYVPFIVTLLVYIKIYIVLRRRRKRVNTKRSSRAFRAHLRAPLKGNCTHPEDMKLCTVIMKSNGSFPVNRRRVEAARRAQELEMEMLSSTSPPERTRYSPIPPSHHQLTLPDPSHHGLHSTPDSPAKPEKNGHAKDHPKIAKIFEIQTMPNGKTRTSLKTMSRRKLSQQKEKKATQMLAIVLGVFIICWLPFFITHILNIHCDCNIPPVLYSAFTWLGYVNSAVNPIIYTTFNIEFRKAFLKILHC
Sequence of Muscarinic acetylcholine receptor M1 (Homo sapiens) (P11229 whole entry, looked up): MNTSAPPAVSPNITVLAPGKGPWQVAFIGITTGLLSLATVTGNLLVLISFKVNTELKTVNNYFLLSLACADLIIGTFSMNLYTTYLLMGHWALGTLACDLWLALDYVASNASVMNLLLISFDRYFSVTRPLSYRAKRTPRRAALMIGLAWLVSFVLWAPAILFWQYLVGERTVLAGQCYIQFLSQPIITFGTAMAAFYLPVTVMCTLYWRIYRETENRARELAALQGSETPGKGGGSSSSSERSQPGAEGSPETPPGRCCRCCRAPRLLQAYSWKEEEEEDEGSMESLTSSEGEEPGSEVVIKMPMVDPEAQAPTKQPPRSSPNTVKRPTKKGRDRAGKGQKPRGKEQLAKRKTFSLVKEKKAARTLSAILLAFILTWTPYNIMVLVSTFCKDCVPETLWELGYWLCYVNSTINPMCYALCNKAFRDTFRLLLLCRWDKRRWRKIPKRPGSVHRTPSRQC
Sequence of 5-hydroxytryptamine receptor 2A (Homo sapiens) (P28223 whole entry, looked up): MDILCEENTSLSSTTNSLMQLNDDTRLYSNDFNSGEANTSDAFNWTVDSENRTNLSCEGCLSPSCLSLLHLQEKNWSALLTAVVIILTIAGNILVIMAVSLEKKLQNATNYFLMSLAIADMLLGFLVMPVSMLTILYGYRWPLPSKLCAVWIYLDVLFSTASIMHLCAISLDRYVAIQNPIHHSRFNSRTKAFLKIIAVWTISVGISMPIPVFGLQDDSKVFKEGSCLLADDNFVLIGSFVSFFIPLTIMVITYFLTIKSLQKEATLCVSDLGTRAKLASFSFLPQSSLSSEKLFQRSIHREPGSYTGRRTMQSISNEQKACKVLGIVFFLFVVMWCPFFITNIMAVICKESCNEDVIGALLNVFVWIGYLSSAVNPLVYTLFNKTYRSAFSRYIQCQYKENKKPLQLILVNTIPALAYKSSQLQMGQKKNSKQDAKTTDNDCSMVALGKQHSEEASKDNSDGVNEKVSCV

For `CCCCOC(=O)c1ccccc1C(=O)OCCCC`, the Potency entry in assay [1], in assay [2], in assay [3], in assay [4], in assay [5] and in [6] was “inactive” each time. The Potency result in assay [7], in assay [8], in assay [9], in [10], in assay [11] and in assay [12] was “inactive” each time. Besides, the Potency entry in assay [13], in assay [14], in assay [15], in assay [16], in assay [17] and in assay [18] was “inactive” throughout. Further, the Potency entry in [19] and in [20] was “inactive” in each case.

Turning to `O=C(Cl)c1ccccc1`, the Potency result in [1], in [2], in assay [3], in [4], in assay [5] and in assay [6] was “inactive” in each case. Moreover, the Potency entry in [7], in assay [8], in [9], in assay [10], in assay [11] and in assay [12] was “inactive” each time. Also, the Potency entry in assay [13], in assay [14], in [15], in assay [16], in [17] and in assay [18] was “inactive” in each case. For the same molecule, the Potency entry in [19] and in [20] was “inactive” throughout.

For `O=C(O)C(F)(F)C(F)(F)C(F)(F)C(F)(F)C(F)(F)C(F)(F)C(F)(F)C(F)(F)F`, the Potency result in assay [1], in assay [2], in [3], in assay [4], in [5] and in [6] was “inactive” throughout. The Potency entry in assay [7], in assay [8], in assay [9], in assay [10], in assay [11] and in assay [12] was “inactive” each time. Moreover, the Potency result in [13], in assay [15], in [16], in assay [17], in assay [18] and in assay [20] was “inactive” each time. Also, the Potency in [14] is 4.21 µM (active).

For the molecule `O=c1n(Cl)c(=O)n(Cl)c(=O)n1Cl`, the Potency entry in assay [1], in assay [2], in assay [3], in assay [4], in [5] and in [6] was “inactive” in each case. The Potency result in assay [7], in assay [8], in assay [9], in [10], in assay [11] and in [12] was “inactive” throughout. The Potency result in assay [13], in [14], in assay [15], in [16], in assay [17] and in [18] was “inactive” in each case. Further, the Potency result in assay [20] is “inactive”.

With `CCCCC1C(=O)NC(=O)N(C2CCCCC2)C1=O` (configuration not stated), the Potency result in [1], in assay [2], in [3], in assay [4], in [5] and in assay [6] was “inactive” each time. For the same molecule, the Potency result in [7], in assay [8], in [9], in [10], in [11] and in assay [12] was “inactive” each time. Also, the Potency result in assay [13], in [14], in assay [15], in assay [16], in assay [17] and in assay [18] was “inactive” in each case. The Potency entry in assay [19] and in assay [20] was “inactive” in each case.

As to `Clc1cnc(Oc2ccc(Oc3ncc(Cl)cc3Cl)cc2)c(Cl)c1`, the Potency entry in assay [1], in assay [2], in [3], in [4], in [5] and in assay [6] was “inactive” throughout. Moreover, the Potency result in [7], in assay [8], in [9], in [10], in assay [11] and in assay [12] was “inactive” throughout. Also, the Potency entry in assay [13], in assay [14], in assay [15], in assay [16], in assay [17] and in [18] was “inactive” each time. For the same molecule, the Potency result in assay [19] and in assay [20] was “inactive” throughout.

For `CCOP(=O)(OCC)OP(=O)(OCC)OCC`, the Potency entry in [1], in assay [2], in assay [3], in [4], in assay [5] and in assay [6] was “inactive” throughout. In addition, the Potency entry in assay [7], in assay [8], in [9], in [10], in assay [11] and in assay [12] was “inactive” throughout. Moreover, the Potency entry in [13], in [14], in assay [15], in [16], in [17] and in assay [18] was “inactive” in each case. Moreover, the Potency entry in assay [20] is “inactive”.

As for `O=[N+]([O-])c1ccc(Cl)cc1`, the Potency entry in [1], in assay [2], in assay [3], in assay [4], in assay [5] and in assay [6] was “inactive” each time. The Potency entry in assay [7], in assay [8], in assay [9], in [10], in assay [11] and in [12] was “inactive” throughout. Also, the Potency result in [13], in assay [14], in [15], in assay [16], in [17] and in assay [18] was “inactive” in each case. Besides, the Potency result in assay [19] and in [20] was “inactive” in each case.
